This is a sample that favours compounds with a hit; in the whole collection about 17% have one here.
S2 tox – cell viability loss in ATXN counter-screen; S2 cells (HEK-293 line with an ATXN2-luciferase reporter) viability, CellTiter-Fluor protease fluorescence, 24 h; Potency, µM (series often up to 56.7 µM), usual class: cytotoxic; actives 0.49% (n = 400,000); note: nearly all actives have a fitted effect of over 40% in size
DT40 TDP1 no CPT – qHTS for Inhibitors of human tyrosyl-DNA phosphodiesterase 1 (TDP1): qHTS in cells in absence of CPT; actives 15% (n = 420,000); Potency, µM (top dose mostly 46.2 µM), inactives show top-dose activity change, negative = growth inhibition, actives largely listed as inhibitors; DT40 Tdp1-/- hTDP1 cells, no CPT, ATP luminescence, 48 h; note: % is set by controls: 0 for no effect and ±100 for the full control effect; nearly all actives have a fitted effect of over 55% in size
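Readout: luminescence from CellTiter-Glo after 30 min in the dark at RT. Cells: DT40 Tdp1-/- with stable hTDP1, 400/well. Exposure: compounds alone, ≥48 hr, 37 °C.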
ATXN2 expr inh – reduces ATXN2 reporter expression in HEK-293 cells; HEK-293 ATXN2-luciferase reporter, luminescence, 24 h; Potency, µM (top dose mostly 57 µM), without a hit: at the top dose activity change, negative = inhibition, hits mostly inhibitors; actives 0.72% (n = 360,000); AID 1745845; note: % is set by controls: 0 for no effect and ±100 for the full control effect; nearly all actives have a fitted effect of over 55% in size
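qHTS (up to 57 uM final) was run with 24 h compound exposure of reporter cells at 37 °C. Each well was multiplexed: SteadyGlo luminescence measured ATXN2-luciferase expression after a fluorogenic Gly-Phe-AFC viability readout (25 uM final).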
TDP1 cell CPT – DT40-hTDP1 cell growth loss with CPT; chicken DT40 Tdp1-/-;hTDP1 cells + 20 nM CPT, ATP luminescence, 48 h; Potency, µM (doses to about 46.2 µM), for the others: top-dose activity change, negative = growth inhibition, actives largely listed as inhibitors; actives 12% (n = 420,000); AID 686979; note: % is set by controls: 0 for no effect and ±100 for the full control effect; nearly all actives have a fitted effect of over 55% in size
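Chicken DT40 Tdp1-/- cells complemented with human TDP1, 400 cells/well, exposed to compounds plus 20 nM camptothecin for at least 48 h at 37 C; viability read as ATP content by CellTiter-Glo luminescence.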
TGFb inhibitor – inhibitors of TGF-b signaling; HepG2 CAGA-GFP TGF-b/SMAD3 reporter, GFP fluorescence, 18 h; TGF-beta stimulated, 500 pg/mL final; Potency, µM (top dose mostly 46.1 µM), inactives show top-dose activity, negative = inhibition, actives largely listed as inhibitors; actives 1.2% (n = 410,000); note: % is set by controls: 0 for no effect and ±100 for the full control effect; nearly all actives have a fitted effect of over 65% in size
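Per well, imaged GFP fluorescence of HEPG2 CAGA-GFP cells gives the signal; cells get compound, then TGF-beta (500 pg/mL final), 18 h at 37 degrees C; %Activity versus -TGF-beta and +DMSO controls.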
HepG2 tox – counter-screen for TGF-b inhibitors: cytotoxicity in HepG2 cells | HepG2 CAGA-GFP viability, ATP luminescence, 18 h | Potency, µM (highest dose often 46.1 µM), inactives show at the top dose activity change, negative = cytotoxicity, actives largely listed as cytotoxic | actives 0.76% (n = 410,000) | AID 588856
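CellTiter-Glo luminescence gave cytotoxicity after 18 hours at 37 degrees C. The cells were HepG2 CAGA-GFP in 1% FBS DMEM, stimulated with 500 pg/mL TGF-beta after compound addition. %Activity was normalised to no-cell wells (complete cell-killing) and DMSO (no toxicity), and curves were fitted and classified.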
The depositor's hits bear a star. Calls come from the whole dose curve; as a rule, active = well fitted curve in the direction sought with a large enough effect; inconclusive = small, poorly fitted or top-dose-only effect, or another doubt; inactive = no such curve, though single readings can be large; an effect the other way counts as inactive or inconclusive. Potency is the fitted concentration of half-maximal effect.

CCn1c(=O)c2sccc2n2c(CCCC(=O)N3CCN(c4ccc(F)cc4)CC3)nnc12 was read as DT40 TDP1 no CPT 18.4µM*, TDP1 cell CPT 14.6µM*, TGFb inhibitor inconclusive and HepG2 tox -12.7%.
Screening COCCn1c(=O)c(-c2ccccc2)nc2cnc(Nc3cccc(OC)c3)nc21 returned DT40 TDP1 no CPT 2.6% and TDP1 cell CPT -6.2%.
Screening CCOC(=O)Cc1csc(NC(=O)Nc2ccc(F)cc2)n1 returned S2 tox inconclusive, DT40 TDP1 no CPT 18.4µM*, ATXN2 expr inh 5.2%, TDP1 cell CPT inconclusive, TGFb inhibitor 3.6% and HepG2 tox -2.7%.
CC(=O)c1sc(NC(=O)C2CCN(C(=O)c3ccccc3C)CC2)nc1-c1ccccc1 was read as S2 tox inactive, DT40 TDP1 no CPT inconclusive, ATXN2 expr inh -15.4%, TDP1 cell CPT 18.4µM*, TGFb inhibitor inconclusive and HepG2 tox -18.5%.
`C[C@H](c1ccccc1)N1C[C@H](COCc2ccccc2)Oc2cc(N3CC[C@@H](N(C)C)C3)ccc2S1(=O)=O` gave S2 tox inactive, DT40 TDP1 no CPT -18.8%, ATXN2 expr inh 3.5% and TDP1 cell CPT 9.9%.
COc1ccc(-c2nc(CSCC(=O)N3CCN(c4ccc(OC)cc4)CC3)c(C)o2)cc1 was read as DT40 TDP1 no CPT 10.3µM*, TDP1 cell CPT inconclusive, TGFb inhibitor inconclusive and HepG2 tox -13.7%.
Screening O=C(c1ccc(Br)o1)N1CCN(C23CC4CC(CC(C4)C2)C3)CC1 returned S2 tox inactive, DT40 TDP1 no CPT inconclusive, ATXN2 expr inh 1.4%, TDP1 cell CPT inconclusive, TGFb inhibitor -4.4% and HepG2 tox -15.2%.
For O=S(=O)(Nc1cccc(Cl)c1)c1ccc(-n2cccn2)cc1 the results were S2 tox inactive, DT40 TDP1 no CPT inconclusive, ATXN2 expr inh -8.3%, TDP1 cell CPT -29.5%, TGFb inhibitor inconclusive and HepG2 tox -32.5%.
Screening c1csc(C(c2nnnn2C2CCCCC2)N2CCCC3(CCCCC3)C2)c1 (stereo not given) returned S2 tox inactive, DT40 TDP1 no CPT 23.1µM*, ATXN2 expr inh -12.8%, TDP1 cell CPT inconclusive, TGFb inhibitor -9.7% and HepG2 tox -11.2%.
Screening Cc1ccc(OCCn2c(=S)[nH]c3ccccc32)c(C(C)C)c1 returned S2 tox inconclusive, DT40 TDP1 no CPT inconclusive, ATXN2 expr inh -22.0%, TDP1 cell CPT 25.9µM*, TGFb inhibitor 15.8µM* and HepG2 tox -115.6%.
Screening CN1C(=O)C(C)(C)c2cc(S(=O)(=O)N3CCCC(C(=O)NCc4ccccc4Cl)C3)ccc21 (stereo not given) returned S2 tox inactive, DT40 TDP1 no CPT 23.1µM*, ATXN2 expr inh -11.6%, TDP1 cell CPT inconclusive, TGFb inhibitor -16.0% and HepG2 tox -15.2%.
Screening COc1cc(NCCC(=O)c2cccs2)c(OC)cc1Cl returned S2 tox inactive, DT40 TDP1 no CPT 4.61µM*, ATXN2 expr inh 36.5%, TDP1 cell CPT 3.66µM*, TGFb inhibitor inconclusive and HepG2 tox -25.6%.
`Cc1csc(=O)n1CCC(=O)OCC(=O)c1c(N)n(CC(C)C)c(=O)n(C)c1=O` gave S2 tox inactive, DT40 TDP1 no CPT 14.6µM*, ATXN2 expr inh -13.6%, TDP1 cell CPT 18.4µM*, TGFb inhibitor -10.1% and HepG2 tox -13.2%.
For CCCN(CCC)CCCNC(=S)Nc1ccc2nc(N3CCCC3)cc(C)c2c1 the results were S2 tox inconclusive, DT40 TDP1 no CPT 13µM*, TDP1 cell CPT inconclusive, TGFb inhibitor inconclusive and HepG2 tox -62.1%.

Bioassay records: PubChem BioAssay, National Center for Advancing Translational Sciences (NCATS)
